# Assay results published in the supplement of paper PMC7057948, “A genome-wide approach for identification and characterisation of metabolite-inducible systems” (Nature Communications, 2020).
# Legend:
# Settings in all cases: inducer concentration 5 mM; 6 h; Cupriavidus necator H16; minimal medium + 0.4% gluconate
# [1] = system: AcoR/P_H16_RS19445 acetoin biosensor (pEH052); assay: relative induction of RFP reporter vs primary effector; higher = stronger activation
# Procedure: (§1)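 Orthogonality screen of 21 primary inducers against 21 transcription factor/inducible promoter–mRFP biosensors in C. necator H16 in minimal medium, robotic 96-well format, 5 mM inducer, 30 °C. OD-normalised RFP fluorescence was read 6 h later and expressed as relative induction (%) = 100 × (FL compound − FL uninduced)/(FL primary inducer − FL uninduced); mean of n=4. Cognate pairs (100% by definition) omitted.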
# [2] = system: AraC/P_araBAD L-arabinose biosensor (pEH176); assay: as above
# Procedure: as §1
# [3] = system: BadR/P_H16_RS27200 cyclohexanecarboxylate biosensor (pEH159); assay: as above
# Procedure: as §1
# [4] = system: BenM/P_H16_RS09790 benzoate biosensor (pEH148); assay: as above
# Procedure: as §1
# [5] = system: GabR/P_H16_RS23655 GABA biosensor (pEH256); assay: as above
# Procedure: as §1
# [6] = system: HpdA/P_H16_RS24175 L-tyrosine biosensor (pEH158); assay: as above
# Procedure: as §1
# [7] = system: NahR/P_H16_RS08125 salicylate biosensor (pEH042); assay: as above
# Procedure: as §1
# [8] = system: OapR/P_H16_RS01330 beta-alanine biosensor (pEH147); assay: as above
# Procedure: as §1
# [9] = system: PcaQ/P_H16_RS30145 3,4-dihydroxybenzoate biosensor (pEH161); assay: as above
# Procedure: as §1
# [10] = system: SauR/P_H16_RS13695 sulfonatoacetate biosensor (pEH157); assay: as above
# Procedure: as §1
# [11] = system: TtdR/P_H16_RS10665 tartrate biosensor (pEH083); assay: as above
# Procedure: as §1
# [12] = system: XdhR/P_H16_RS05055 xanthine biosensor (pEH154); assay: as above
# Procedure: as §1
# [13] = system: heterologous L-rhamnose-inducible system; assay: as above
# Procedure: as §1
# [14] = system: heterologous acrylate-inducible system; assay: as above
# Procedure: as §1
# [15] = system: heterologous cumate-inducible system; assay: as above
# Procedure: as §1
# [16] = system: heterologous itaconate-inducible system; assay: as above
# Procedure: as §1
# [17] = system: FdsR/P_H16_RS03165 formate biosensor (pEH134); assay: as above
# Procedure: as §1
# [18] = system: PhgR/P_H16_RS05530 phenylglyoxylate biosensor (pEH155); assay: as above
# Procedure: as §1
# [19] = system: AcoR/P_H16_RS19445 acetoin biosensor (pEH052); assay: relative induction of RFP reporter vs primary effector (background-corrected); higher = stronger activation of the biosensor
# Procedure: (§2)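 C. necator H16 strains, each carrying one of 21 transcription factor/inducible promoter–mRFP biosensor plasmids, were grown in minimal medium in 96-well plates (robotic platform). Each was exposed to 46 structurally or metabolically related compounds at 5 mM at 30 °C. OD-normalised RFP fluorescence was read 6 h later and expressed as relative induction (%) = 100 × (FL compound − FL uninduced)/(FL primary inducer − FL uninduced); mean of n=4.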
# [20] = system: AraC/P_araBAD L-arabinose biosensor (pEH176); assay: as above
# Procedure: as §2
# [21] = system: BenM/P_H16_RS09790 benzoate biosensor (pEH148); assay: as above
# Procedure: as §2
# [22] = system: FdsR/P_H16_RS03165 formate biosensor (pEH134); assay: as above
# Procedure: as §2
# [23] = system: GabR/P_H16_RS23655 GABA biosensor (pEH256); assay: as above
# Procedure: as §2
# [24] = system: HpdR/P_H16_RS18295 3-hydroxypropanoate biosensor (pEH010); assay: as above
# Procedure: as §2
# [25] = system: KynR/P_H16_RS14030 L-kynurenine biosensor (pEH136); assay: as above
# Procedure: as §2
# [26] = system: NahR/P_H16_RS08125 salicylate biosensor (pEH042); assay: as above
# Procedure: as §2
# [27] = system: OapR/P_H16_RS01330 beta-alanine biosensor (pEH147); assay: as above
# Procedure: as §2
# [28] = system: PcaQ/P_H16_RS30145 3,4-dihydroxybenzoate biosensor (pEH161); assay: as above
# Procedure: as §2
# [29] = system: PhgR/P_H16_RS05530 phenylglyoxylate biosensor (pEH155); assay: as above
# Procedure: as §2
# [30] = system: PhhR/P_H16_RS18365 L-phenylalanine biosensor (pEH137); assay: as above
# Procedure: as §2
# [31] = system: SauR/P_H16_RS13695 sulfonatoacetate biosensor (pEH157); assay: as above
# Procedure: as §2
# [32] = system: TtdR/P_H16_RS10665 tartrate biosensor (pEH083); assay: as above
# Procedure: as §2
# [33] = system: XdhR/P_H16_RS05055 xanthine biosensor (pEH154); assay: as above
# Procedure: as §2
# [34] = system: heterologous inducible system pEH002 (rhamnose/acrylate/cumate/itaconate set); assay: as above
# Procedure: as §2
# [35] = system: heterologous inducible system pEH020 (rhamnose/acrylate/cumate/itaconate set); assay: as above
# Procedure: as §2
# [36] = system: heterologous inducible system pEH040 (rhamnose/acrylate/cumate/itaconate set); assay: as above
# Procedure: as §2
# [37] = system: heterologous inducible system pEH086 (rhamnose/acrylate/cumate/itaconate set); assay: as above
# Procedure: as §2
# 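Throughout, for relative induction of RFP reporter vs primary effector (background-corrected): RFP excited at 585 nm with emission read at 620 nm, culture medium blanks subtracted from fluorescence and absorbance prior to normalisation.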
smiles,measurement,setting,value
O=C(O)C(=O)c1ccccc1 [phenylglyoxylate],relative induction of RFP reporter,[1],-2.12%
same,relative induction of RFP reporter,[2],-0.003%
same,relative induction of RFP reporter,[3],-0.214%
same,relative induction of RFP reporter,[4],16.8%
same,relative induction of RFP reporter,[5],-2.13%
same,relative induction of RFP reporter,[6],-0.159%
same,relative induction of RFP reporter,[7],0.00691%
same,relative induction of RFP reporter,[8],-1.44%
same,relative induction of RFP reporter,[9],-0.114%
same,relative induction of RFP reporter,[10],0.0193%
same,relative induction of RFP reporter,[11],-0.379%
same,relative induction of RFP reporter,[12],-1.19%
same,relative induction of RFP reporter,[13],-0.00891%
same,relative induction of RFP reporter,[14],-2.28%
same,relative induction of RFP reporter,[15],-1.12%
same,relative induction of RFP reporter,[16],-0.288%
O=C(O)CS(=O)(=O)O [sulfonatoacetate],relative induction of RFP reporter,[1],0.846%
same,relative induction of RFP reporter,[2],0.0162%
same,relative induction of RFP reporter,[3],-0.423%
same,relative induction of RFP reporter,[4],-0.0067%
same,relative induction of RFP reporter,[17],-4.35%
same,relative induction of RFP reporter,[5],-1.11%
same,relative induction of RFP reporter,[6],-0.143%
same,relative induction of RFP reporter,[7],-0.0115%
same,relative induction of RFP reporter,[8],-0.372%
same,relative induction of RFP reporter,[9],-0.165%
same,relative induction of RFP reporter,[18],-0.406%
same,relative induction of RFP reporter,[11],0.749%
same,relative induction of RFP reporter,[12],-0.434%
same,relative induction of RFP reporter,[13],0.0242%
same,relative induction of RFP reporter,[14],-0.561%
same,relative induction of RFP reporter,[15],0.916%
same,relative induction of RFP reporter,[16],0.693%
C[C@H](N)C(=O)O [L-alanine],relative induction of RFP reporter,[19],-2.72%
same,relative induction of RFP reporter,[20],-0.0291%
same,relative induction of RFP reporter,[21],-0.053%
same,relative induction of RFP reporter,[22],-2.12%
same,relative induction of RFP reporter,[23],-2.55%
same,relative induction of RFP reporter,[24],-0.329%
same,relative induction of RFP reporter,[25],-0.519%
same,relative induction of RFP reporter,[26],0.00167%
same,relative induction of RFP reporter,[27],-0.209%
same,relative induction of RFP reporter,[28],-0.263%
same,relative induction of RFP reporter,[29],-0.259%
same,relative induction of RFP reporter,[30],-0.741%
same,relative induction of RFP reporter,[31],-0.0427%
same,relative induction of RFP reporter,[32],-0.256%
same,relative induction of RFP reporter,[33],-0.737%
same,relative induction of RFP reporter,[34],-0.00357%
same,relative induction of RFP reporter,[35],-1.6%
same,relative induction of RFP reporter,[36],-1.7%
same,relative induction of RFP reporter,[37],-0.23%
O=CC(=O)O [glyoxylate],relative induction of RFP reporter,[19],-0.798%
same,relative induction of RFP reporter,[20],0.00961%
same,relative induction of RFP reporter,[21],-0.0259%
same,relative induction of RFP reporter,[22],-3.09%
same,relative induction of RFP reporter,[23],-0.762%
same,relative induction of RFP reporter,[24],-0.292%
same,relative induction of RFP reporter,[25],-0.15%
same,relative induction of RFP reporter,[26],0.0197%
same,relative induction of RFP reporter,[27],0.146%
same,relative induction of RFP reporter,[28],0.0806%
same,relative induction of RFP reporter,[30],0.0787%
same,relative induction of RFP reporter,[31],-0.00107%
same,relative induction of RFP reporter,[32],0.296%
same,relative induction of RFP reporter,[33],-0.199%
same,relative induction of RFP reporter,[34],0.0215%
same,relative induction of RFP reporter,[35],-0.333%
same,relative induction of RFP reporter,[36],-0.263%
same,relative induction of RFP reporter,[37],0.035%
NC(=O)CC[C@H](N)C(=O)O [L-glutamine],relative induction of RFP reporter,[19],-1.76%
same,relative induction of RFP reporter,[20],-0.022%
same,relative induction of RFP reporter,[21],-0.0444%
same,relative induction of RFP reporter,[22],4.9%
same,relative induction of RFP reporter,[23],-2.05%
same,relative induction of RFP reporter,[24],-0.13%
same,relative induction of RFP reporter,[25],-0.513%
same,relative induction of RFP reporter,[26],0.00325%
same,relative induction of RFP reporter,[27],-0.494%
same,relative induction of RFP reporter,[28],-0.146%
same,relative induction of RFP reporter,[29],-0.333%
same,relative induction of RFP reporter,[30],-0.432%
same,relative induction of RFP reporter,[31],0.0183%
same,relative induction of RFP reporter,[32],0.541%
same,relative induction of RFP reporter,[33],-0.666%
same,relative induction of RFP reporter,[34],0.00684%
same,relative induction of RFP reporter,[35],-0.587%
same,relative induction of RFP reporter,[36],-2.02%
same,relative induction of RFP reporter,[37],0.168%
